Assay outcomes from PubChem.
Only some compounds are listed: those with a hit (about 3.9% of all), similar ones and a draw of the others.
Peg3 prom inh = Peg3 promoter-driven luciferase inhibitors, primary screen, cell-based, HeLa, luciferase luminescence; 1.7% of 360,000 active; HeLa PEG-Prom luciferase reporter, overnight; inhibition, % at 20 µM; AID 588405, 2011;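 active means inhibition of at least 50% at 20 µM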
TWEAK-Fn14 inh = inhibitors of TWEAK-Fn14 signaling, primary screen, luciferase reporter cells, uHTS; inhibition, % at 10 µM; 2% of 360,000 active; TWEAK-stimulated Fn14 reporter cells, luciferase luminescence, 8 h; in the data active means inhibition above about 50%
HIF-2a block = HIF-2a reporter inhibitors, primary screen, luminescence, 786-0 RCC cells | 786-0 RCC cells HIF-2a reporter, luciferase luminescence, overnight | inhibition, % at 18.8 µM | 0.72% of 360,000 active;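 active means inhibition of the luminescence signal of 40% or more relative to plate controls, in a single-dose primary screen at 18.75 µM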
KKLEB cytotox = cytotoxicity in KKLEB CF airway cells, primary screen, cytotoxicity control for CF NF-kB inhibitor project, cell-based, uHTS, fluorescence assay plates | KKLEB CF airway cells viability, ATPlite luminescence, overnight; hits give low values; cells stimulated with P. aeruginosa culture filtrate | activity change (cytotoxicity), % at 5 µM | 0.36% of 360,000 active;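 active means corrected activity change at or below -50% at 5 µM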
TROY signal inh = inhibitors of TROY-driven NF-kB signaling, primary screen, Q293 LMP1-TROYcd cells, NF-kB luciferase, uHTS; Q293 LMP1-TROYcd NF-kB luciferase reporter, 4 h; inhibition, % at 10 µM; 0.98% of 360,000 active; AID 1347056, 2019;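 active means compounds whose plate-normalised and pattern-corrected inhibition of the luciferase reporter signal at the single screening dose is 50% or more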
CF NFkB block = inhibitors of PAF-induced NF-kB signaling, primary screen, cell-based, GFP fluorescence, uHTS. 0.86% of 360,000 active. KKLEB NF-kB-GFP reporter, GFP fluorescence overnight. inhibition, % at 5 µM;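 active means at least 50% inhibition at 5 µM, scaled per plate between neutral and stimulator controls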;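 further: PAF is a Pseudomonas aeruginosa culture filtrate used as stimulus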
A number is an active result; i = inactive; nt = no result given.

SMILES	Peg3 prom inh	TWEAK-Fn14 inh	HIF-2a block	KKLEB cytotox	TROY signal inh	CF NFkB block
COc1ccc(C(=O)/C=C/C(=O)N(Cc2ccccc2OC)C(C(=O)NC2CCCCC2)c2ccncc2)c(O)c1 (configuration not stated)	i	i	i	i	i	i
O=C(CN1CCN(C(=O)C2CCCO2)CC1)Nc1ccc(Cl)c(Cl)c1 (configuration not stated)	i	i	i	i	i	i
Cc1ccc2nc(-c3ccc(NC(=O)COC(=O)c4ccco4)cc3)sc2c1	i	52.4	i	i	i	i
CCc1ccc(OCC(=O)NC(NC(=S)Nc2ccc(Cl)cc2)C(Cl)(Cl)Cl)cc1 (configuration not stated)	51.6	72.0	i	i	i	i
N#C/C(=C\C=C\c1ccccc1[N+](=O)[O-])c1nc(-c2ccc3c(c2)OCO3)cs1	i	i	i	-54	i	i
CC(=O)c1ccc(S(=O)(=O)NCCCC(=O)NCCc2ccccn2)cc1	i	i	i	i	i	i
Cc1coc2c(C)c3oc(=O)cc(-c4ccccc4)c3cc12	74.5	i	i	i	i	i
COc1ccc2nc(NC(=O)c3cccnc3SC)sc2c1	i	i	i	i	i	i
CS(=O)(=O)N(CC(=O)N1CCCC1)c1cc(Cl)c(Cl)cc1Cl	i	i	i	i	i	i
Cc1cc(=O)n(C)c2ccccc12	i	i	i	i	i	i
COc1ccc(CCNC(=O)c2ccc(Cl)c(S(=O)(=O)N(C)c3ccccc3)c2)cc1	i	58	i	i	53	i
O=C(COC(=O)c1cccnc1)Nc1ccccc1	i	i	i	i	i	i
O=C(O)c1ccc(N/N=C/c2cccc(F)c2)cc1	i	58.8	i	i	i	i
COc1ccc2nc(NC(=O)c3ccccc3O)sc2c1	i	i	i	i	i	i
Cc1ccc(NC(=O)c2ccccc2)cc1	i	i	i	i	i	i
O=[N+]([O-])c1ccc(Oc2cc(NC3CCCCCCC3)c([N+](=O)[O-])cc2[N+](=O)[O-])cc1	i	i	i	i	i	i
Cc1nnc(SCC(=O)N2CCCC(N3CCN(c4ccc(F)cc4)CC3)C2)o1 (configuration not stated)	i	i	i	i	i	i
O=C(CSc1nc2nc(-c3cccs3)cc(C(F)(F)F)c2c(=O)[nH]1)Nc1c(F)c(F)c(F)c(F)c1F	i	66	i	i	57	i
COc1ccccc1-c1cc2nc(-c3ccccc3)cc(N3CCN(C(=O)c4ccoc4)CC3)n2n1	80.6	i	i	i	i	i
COc1ccc(C2c3ccc4ccccc4c3Oc3ncn(CCN(C)C)c(=N)c32)cc1 (configuration not stated)	92	i	i	i	i	i
NC(=S)NN=C1c2cc(OCCN3CCOCC3)ccc2-c2ccc(OCCN3CCOCC3)cc21	107	i	i	i	75	i
CN(CCC#N)c1ccc(/C=C(\C#N)c2ccccn2)cc1	i	52.0	i	-51.6	i	i
CN(C)S(=O)(=O)c1cccc(NC(=S)NC23CC4CC(CC(C4)C2)C3)c1	i	62	i	i	i	i
COc1ccc(-c2nc(CS(=O)CC(=O)NCc3ccco3)c(C)o2)cc1 (configuration not stated)	i	i	i	i	i	i
Cc1oc(-c2cccc3ccccc23)nc1CN1CCN(c2ncnc3ccccc23)CC1	i	68.8	i	i	i	i
SMILES	Peg3 prom inh	TWEAK-Fn14 inh	HIF-2a block	KKLEB cytotox	TROY signal inh	CF NFkB block
CCc1ccc(S(=O)(=O)/N=C2\C=C(Nc3ccc(C(=O)O)cc3)C(=O)c3ccccc32)cc1	i	96	i	i	i	90
CCc1n[n+](CC(=O)c2ccccc2)c(N)s1	i	82.3	i	i	58.4	i
COc1ccc(CNC(=O)c2cccc3c(-c4cccnc4)coc23)cc1OC	i	64.0	i	i	50.1	i
CCN(CC)C(=O)c1cccc(-c2csc(C(C)(O)c3cccc(F)c3)n2)c1 (configuration not stated)	i	53.0	i	i	i	i
O=C(c1ccc(NS(=O)(=O)/C=C/c2ccccc2)cc1)N1CCCCC1	i	i	i	-69.3	i	56.0
CCc1ccccc1NC(=O)N1CCCc2ccccc21	i	52.6	i	i	77.5	i
CC(C)(C)c1ccc(OC(=O)Nc2ccc(O)c(C(=O)O)c2)cc1	i	73	69	i	i	i
O=C(/C=C1\NC2(CCCC2)Cc2ccccc21)C(=O)N/N=C/c1ccc(O)c(O)c1	57	i	i	i	i	i
CC1=C(C(=O)Nc2ccccc2)C(c2ccncc2)C(C#N)=C(SCC(=O)NC2CC2)N1 (configuration not stated)	i	94	i	i	nt	i
CC1=NN(c2ccc(C)cc2)C(=O)/C1=C/c1ccc(-c2cc([N+](=O)[O-])ccc2O)o1	i	i	i	i	i	54
O=C(COC(=O)c1ccccc1-n1cnnn1)c1ccc(Br)cc1	i	72	i	i	62	i
CCOc1cc(/C=C/c2nc3ccccc3s2)ccc1OCC(=O)N1CCOCC1	i	i	i	i	i	i
Cc1ccc(CNC(=O)C2CCCC2)cc1	i	i	i	i	i	i
CN(C)CCCNc1nc2cc(-c3cccc(Cl)c3)sc2c(=O)n1C	91	i	i	i	i	i
Cc1cc(C)cc(CC(Cc2nc3ccccc3[nH]2)c2nc3ccccc3[nH]2)c1 (configuration not stated)	i	56	i	i	52	i
Cc1c(NC(=O)c2ccc(Cl)s2)c(=O)n(-c2ccccc2)n1C	i	i	i	i	i	i
COc1ccccc1-n1c(C)cc(/C=C2\C(=N)N3N=C(CC(=O)N4CCOCC4)SC3=NC2=O)c1C	i	i	i	i	i	i
Nc1nonc1-n1nnc(C(=O)N/N=C/c2ccccc2)c1CN1CCc2ccccc21	i	i	i	i	i	i
COC(=O)c1sc(NC(=O)c2cc(C)on2)nc1C	i	i	i	i	i	i
Cc1nn(C(=O)c2c(-c3ccccc3)noc2C)c(C)c1N=Nc1cc(C(F)(F)F)cc(C(F)(F)F)c1	i	i	i	i	68	i
COC(=O)C1CN(C(=O)C(C)Oc2ccc(C(C)C)cc2)c2ccccc2O1 (configuration not stated)	i	i	i	i	i	i
CN(C)N1C(N)=C(C#N)C(c2ccccc2)C2=C1CCCC2=O (configuration not stated)	i	i	i	i	i	i
Cc1ccc(S(=O)(=O)CC(=O)Nc2ccccn2)cc1	i	i	i	i	i	i
